The record followed here is PubChem BioAssay AID1063 (University of Pittsburgh Molecular Library Screening Center, 2008).

Screen size: about 200,000 compounds; about 18,000 (9%) were called active. The list comes from a sample in which actives are over-represented; it also holds similar structures and randomly drawn compounds. Unmarked numbers belong to inactive results. Cut-off read from the data, not from the text of the source: active = inhibition above about 50%; inactive = the rest.

This assay is described as follows: antileishmanial activity against promastigotes – primary screen (AID 1063).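 Note: promastigotes grown with compound for 44 hours at 28 °C.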 Particulars: Leishmania major promastigotes, resazurin fluorescence viability; at 10 µM; stronger effect = higher value. Background: The colour change of resazurin is a common sign of viable cells or microbes.
With `CCOC(=O)NNC(=O)c1ccc(Cl)cc1`, the inhibition was -5.24%.
With `O=C(Nn1cnc2ccccc2c1=O)c1ccccc1` the figure was -0.77%; with `Cc1ccc(NC(=O)O/N=C/c2cccc([N+](=O)[O-])c2)cc1`, -3.19%.
To `CS(=O)(=O)N(CC(=O)N1CCN(Cc2ccc3c(c2)OCO3)CC1)c1ccc2c(c1)OCO2` belongs -5.11%.
To `C=CCn1c(C)cc(C2=NNC(=NCC)SC2)c1C` belongs 58.5% (active).
Take `Cc1nn(-c2ccccc2)c(Cl)c1C(=O)Nc1ccccc1`: the inhibition was 1.56%.
Take `COc1cc2c(cc1OC)C(c1ccc(C)o1)CC(=O)N2` (configuration not stated): the inhibition was -5.73%.
With `COc1ccc(NC(=O)C(C)SCc2ccccc2)cc1` (configuration not stated) the figure was -8.12%; with `Cc1cc(C)cc(NC(=S)NCc2ccc(F)cc2)c1`, 16.7%; with `O=C(Nc1ccc(Cl)cn1)c1ccc2c(c1)OCCO2`, -10.2%.
With `Cc1cc(C)n(-c2nc(SCC(=O)N3CCCC3)c3c4c(sc3n2)CCCC4)n1` the figure was 63.1% (active); with `O=C(NNC(=O)C1C2CCC(C2)C1C(=O)O)c1ccc(Cl)cc1` (configuration not stated), -5.41%; with `O=C(c1ccc(S(=O)(=O)c2ccccc2)cc1)N1CCCCCC1`, 55.1% (active).
Consider `Cc1ccc(Oc2cnn(-c3ccccc3)c(=O)c2Br)cc1`, for which the inhibition was 46.6%.
With `COc1cc2c(cc1O)[C@H](Cc1ccc(Oc3cc(C[C@@H]4NCCc5cc(OC)c(O)cc54)ccc3O)cc1)NCC2` the figure was 2.59%; with `O=C(O)C1CC=CCC1C(=O)Nc1ccccc1C(=O)N1CCN(c2ccccc2)CC1` (configuration not stated), -4.97%; with `CCc1nnc(NC(=O)CCN(c2ccc(C)cc2)S(=O)(=O)c2ccccc2)s1`, 71.3% (active).
With `CSCc1ccc(C(=O)Nc2cc(C)cc(C)c2)cc1` the figure was -3.2%; with `CC(Nc1ccccc1)c1cccnc1` (configuration not stated), 12.1%; with `CN(C)c1ccc(/C=N/NC(=O)C(O)c2ccc(Br)cc2)cc1` (configuration not stated), 4.17%.
On to `CC(=O)Nc1nc(N(C)C)nc(N(C)C)n1`, for which the inhibition is 2.36%.
With `CCOC(=O)c1cnc(-n2nc(C)cc2C)nc1-n1nc(C)cc1C` the figure was 33%; with `O=C(NCc1ccco1)C1(c2ccc(Cl)cc2)CCCC1`, 76.6% (active).
With `Cc1cc(OCC(=O)NC2CCN(C)CC2)ccc1[N+](=O)[O-]` the figure was 55% (active); with `CC(C)c1csc(CN2CCC(CO)(Cc3ccccc3)CC2)n1`, 14.2%.
With `CCN1CCN(CC(=O)c2cc(OC)c(OC)c(OC)c2)CC1` the figure was -5.32%; with `CCOCCCN(C(=O)Cn1nnc(-c2ccc(OC)c(OC)c2)n1)C(CC)C(=O)NC1CCCC1` (configuration not stated), -1.34%.

Broadly, the inhibition is the change of the read-out against control, counted positive when it falls.
